Hits are enriched below; roughly 6.2% of the tested compounds scored in any of these assays.
AI-2 QS mod – modulates the Vibrio harveyi AI-2 quorum sensing system | Vibrio harveyi JMH597 AI-2 luminescence/OD600 ratio, 9 h; hits give low values; strain lacks LuxN and CqsS sensors; 0 = neutral-control median | AID 2094 | 300,000 compounds, 0.4% hits | activity change, % at 7.5 µM; in the data active = activity change below about -75%, passing the limit was not always enough;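 also: luminescence divided by OD600 gain over 9 h not by final OD600 alone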
NTR1 agonist – agonists of human neurotensin receptor NTR1; P30989; NTR1-U2OS beta-arrestin-GFP spot imaging, agonist mode; activation, % at 20 µM; 330,000 compounds, 0.17% hits;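 active = activation at or above 40% of the spot to cytoplasm intensity ratio, with at least 20 cells analyzed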;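 also: 0% = DMSO without peptide and 100% = 100 nM NTR1 peptide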
NR3A LBD binder – modulators (binders) of human NR3A ligand-binding domain; NR3A LBD differential scanning fluorimetry, Tm shift; 0% = protein alone, 100% = glycine-bound protein; Tm shift relative to glycine control, % at 25 µM; 340,000 compounds, 2.5% hits;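 active = melting temperature shift of at least 10% of the positive control shift, at one fixed dose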
AHR act – activates the human aryl hydrocarbon receptor; AID 2796; activation, % at 5 µM; AHR-responsive luciferase reporter cells, luminescence; 320,000 compounds, 2.5% hits; in the data active = activation above about 47%;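 also: 0% = vehicle wells and 100% = reference agonist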
Target sequence (P35869 whole entry, looked up): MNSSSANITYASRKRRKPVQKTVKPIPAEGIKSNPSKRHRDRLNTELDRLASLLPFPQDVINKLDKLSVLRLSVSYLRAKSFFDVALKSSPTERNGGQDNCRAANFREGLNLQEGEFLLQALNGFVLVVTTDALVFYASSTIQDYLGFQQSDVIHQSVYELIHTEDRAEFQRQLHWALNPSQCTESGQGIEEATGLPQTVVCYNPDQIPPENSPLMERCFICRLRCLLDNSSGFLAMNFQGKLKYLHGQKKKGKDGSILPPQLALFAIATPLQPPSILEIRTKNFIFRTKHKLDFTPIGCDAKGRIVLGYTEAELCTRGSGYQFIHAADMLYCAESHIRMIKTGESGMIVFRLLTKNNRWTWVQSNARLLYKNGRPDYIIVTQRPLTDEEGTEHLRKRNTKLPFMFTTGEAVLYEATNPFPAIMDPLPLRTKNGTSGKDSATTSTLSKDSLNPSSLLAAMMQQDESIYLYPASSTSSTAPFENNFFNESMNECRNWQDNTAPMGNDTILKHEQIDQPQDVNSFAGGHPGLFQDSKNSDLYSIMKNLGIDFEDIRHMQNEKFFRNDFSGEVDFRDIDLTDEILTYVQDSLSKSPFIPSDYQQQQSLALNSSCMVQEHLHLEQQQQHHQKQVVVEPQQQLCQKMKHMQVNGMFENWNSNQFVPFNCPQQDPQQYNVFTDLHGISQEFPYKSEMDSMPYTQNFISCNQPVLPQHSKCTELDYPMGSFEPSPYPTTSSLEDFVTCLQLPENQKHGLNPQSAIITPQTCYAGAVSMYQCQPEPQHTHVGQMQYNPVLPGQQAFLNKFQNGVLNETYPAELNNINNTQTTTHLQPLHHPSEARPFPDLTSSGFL
Mot1-301 SUMO – blocks SUMOylation pathway, rescuing yeast Mot1-301 growth; growth rescue, % at 18.8 µM; 320,000 compounds, 1% hits; S. cerevisiae Mot1-301 growth rescue, ATP luminescence, 38.5C; percent above DMSO median, 100 means doubled; AID 2716;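 active = every valid replicate shows activation above 250% relative to neutral control wells; inactive = the rest, any valid replicate at or below 250%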;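 also: OY570 slx delta 5 strain wells were the positive control but not used for scaling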
H9c2 protect – protects H9c2 cardiomyocytes from peroxide injury. AID 588492. H2O2 injury protection, ATPLite, 2 h. protection from H2O2 cell death, % at 20 µM. 360,000 compounds, 0.63% hits;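 active = compounds giving at least 50% protection of heart cells from peroxide-induced death in the single-dose screen, raw or plate-pattern-corrected value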;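 also: 0% = DMSO wells with peroxide and 100% = DMSO wells without peroxide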
An asterisk follows results filed as active; i = inactive; · = not tested or not shown.

SMILES	AI-2 QS mod	NTR1 agonist	NR3A LBD binder	AHR act	Mot1-301 SUMO	H9c2 protect
Cc1c(NC(=O)[C@@H](NC(=O)c2ccc(Cl)c([N+](=O)[O-])c2)C(C)C)c(=O)n(-c2ccccc2)n1C	·	3.0	0.4	-0.1	3.9	-5.2
NC(=S)N/N=C/c1c(O)ccc2ccccc12	7.2	10.7	3.0	4.3	-22.3	56.7*
Nc1nonc1-n1nnc(C(=O)N/N=C/c2ccc(OCc3ccccc3F)cc2)c1CN1CCCCC1	27.9	2.8	15.7*	2.0	-16.3	-13.6
O=C(CCC(=O)c1ccc(F)cc1)OCc1nnc(-c2ccc([N+](=O)[O-])cc2)o1	·	-0.3	2.5	-1.9	-10.4	1.3
Cn1c(-c2ccccc2)c(/C=N/NC(=O)c2cccnc2)c2ccccc21	13.5	3.6	-2.5	59.1*	4.2	-3.3
COc1cc(NC(=O)CN2CCN(c3ccccc3F)CC2)cc(OC)c1	·	-1.3	-0.4	1.5	13.7	1.0
COc1ccccc1NCC(=O)N/N=C/c1c(O)ccc2ccccc12	30.9	5.1	16.0*	11.6	-7.7	41.9
COc1ccc(C)cc1NC(=O)c1nn(C)cc1Br	-2.8	1.1	0.9	60.0*	14.5	0.1
Cc1c(C(=O)NCc2ccccc2C(F)(F)F)sc(=O)n1Cc1ccc(F)cc1	·	·	·	·	·	4.4
Cc1ccc(Nc2nnc(SCC(=O)Nc3ccc(S(=O)(=O)N4CCOCC4)cc3)s2)cc1	28.0	4.5	33.2*	-0.2	-8.6	-7.3
COc1cc(C(=O)N/N=C/c2ccc(OC(=O)c3cccc(C)c3)c(OC)c2)ccc1O	3.7	8.9	5.4	9.9	-2.4	58.0*
O=c1c(Oc2ccccc2F)coc2cc(OCc3cnn(-c4ccccc4)c3)ccc12	27.7	0.7	0.3	0.8	1.7	-4.8
COc1ccc(-c2csc(NC(=O)c3nc(-c4ccccc4)oc3C)n2)cc1	18.2	1.3	-1.2	8.5	-15.5	3.3
O=c1[nH]c(CSc2nnc(-c3cccnc3)n2C2CCCCC2)nc2ccccc12	21.0	4.4	-1.1	5.7	6.9	88.9*
COc1ccc(S(=O)(=O)N(C)C[C@H]2Oc3c(NC(=O)NC(C)C)cccc3C(=O)N([C@H](C)CO)C[C@@H]2C)cc1	·	2.6	2.1	2.3	-0.3	1.2
COc1cccc(-c2nc(-c3ccc(NC(=O)c4cccs4)cc3)no2)c1	24.5	6.1	14.7*	6.5	-0.4	10.4
CN(C)CCN1C(=O)C(=O)/C(=C(/O)c2ccc(S(=O)(=O)N3CCOCC3)cc2)C1c1ccccc1 (centres undefined)	7.4	1.6	2.1	-0.6	314.5*	3.7
COc1cccc(NC(=O)Cn2nnc(C(=O)Nc3cc(Cl)ccc3OC)c2N)c1	14.6	-0.6	24.6*	10.2	237.4	-7.3
Cc1onc(-c2ccccc2)c1C(=O)OCC(=O)Nc1ccc2c(c1)OCO2	20.5	-1.4	-2.2	9.5	-0.8	20.8
N#Cc1cccc(-c2csc(C(O)c3ccco3)n2)c1 (centres undefined)	·	·	·	·	·	0.5
Cc1ccc(C)c(C(=O)CN2C(=O)c3ccccc3C2=O)c1	17.9	-0.8	-0.8	-2.6	-1.0	2.1
O=C(c1ccc(Cl)c(S(=O)(=O)N2CCOCC2)c1)N1CCCCCC1	11.0	-1.2	0.1	2.2	-30.2	0.8
O=C(Nc1cccc(Cl)c1)Nc1nc(-c2ccccc2)cs1	12.4	3.5	30.8*	16.6	-10.9	-22.7
Cc1ccc(NC(=O)CSc2ccc(C(N)=O)cc2[N+](=O)[O-])cc1	9.1	1.9	25.1*	43.8	-10.9	2.4
CCOC(=O)c1cccc(C2=CC(=O)CC(C)(C)C2)c1	·	1.4	2.4	-2.3	-8.8	2.4
SMILES	AI-2 QS mod	NTR1 agonist	NR3A LBD binder	AHR act	Mot1-301 SUMO	H9c2 protect
CC1=C(CC(=O)c2ccc(Cl)cc2)C(=O)c2ccccc2C1=O	14.2	6.3	-5.1	54.7*	-21.1	-21.7
C/C(=N\NC(=O)Cc1c(Cl)cccc1Cl)c1cccnc1	11.9	-0.4	-2.1	·	-11.9	3.1
COc1ccccc1N=c1oc2cc(O)ccc2cc1C(N)=O	25.1	-0.4	-9.8	23.2	-45.8	-15.6
COc1ccc(Cc2nnc(NC(=O)Nc3ccccc3F)s2)cc1OC	-5.4	3.1	-0.5	20.3	3.3	-5.5
CCOc1ccc2nc(NC(=O)c3ccccn3)sc2c1	15.3	7.5	-8.9	-8.1	-21.1	-15.1
CN=C(Nc1cccnc1)c1cccc(C(F)(F)F)c1	-2.7	-1.1	2.2	3.2	148.2	2.8
Cc1ccc(-c2nnn(CC(=O)NCCc3ccc4c(c3)OCO4)n2)o1	13.6	-2.4	3.3	8.7	328.8*	7.9
CCCCCC(=O)N1C[C@@H](n2cc(C3CC3)nn2)[C@H](O)C[C@@H]1c1ccc(Cl)cc1	·	·	·	·	·	-15.9
CCOc1ccccc1N(C(=O)CNC(=O)c1ccco1)C(C(=O)NC(C)(C)C)c1ccncc1 (centres undefined)	31.5	-1.6	395.4*	2.0	-10.4	5.1
O=C(NNC(=O)c1ccccc1OCc1ccccc1Cl)c1csc(N2CCOCC2)n1	5.7	7.9	0.9	13.5	-4.7	52.0*
COc1ccc(S(=O)(=O)N2CCCCCC2)cc1NC(=O)c1ccccc1	5.3	-0.4	2.2	3.2	309.3*	-4.7
O=C(Nc1cccc2ccccc12)c1ccc([N+](=O)[O-])o1	-128.0*	8.3	0.3	-1.1	-27.1	-19.0
Cc1ccccc1CC(=O)N1CCCC(CNC(=O)c2ccc(F)cc2)C1 (centres undefined)	18.9	0.1	2.0	0.9	-7.7	2.8
O=c1c2ccccc2nnn1CSc1ccc2ccccc2n1	22.3	5.3	-0.9	-2.5	i	-2.2
COc1ccccc1N=Nc1ccc(O)c2ncccc12	11.9	2.9	-15.8	50.8*	-13.2	-3.0
Nc1nonc1-n1nnc(C(=O)N/N=C/c2ccccn2)c1CNc1ccccc1	13.0	-1.1	-7.2	7.8	-10.1	50.0*
CCOc1ccc(NC(=S)NC(=O)c2c(Cl)c(C)nn2C)c([N+](=O)[O-])c1	4.7	-0.9	2.4	0.6	10.2	-5.4
CCCNC(=O)c1cc(C2CCCCN2S(=O)(=O)c2ccccc2)on1 (centres undefined)	·	·	·	·	·	0.5
CCCc1cc2nnc(SCC(=O)N(C)C3CCCCC3)n2c(N)n1	36.9	-0.4	-2.7	0.6	-11.3	-0.1
CC(=O)Nc1ccc(S(=O)(=O)Nc2nccc(C)n2)cc1	-0.3	-1.1	2.0	0.6	0.3	4.1
C[C@H](CO)N1C[C@H](C)[C@H](CN(C)C(=O)c2ccccc2)OCc2ccccc2-c2c(n(C)c3ccccc23)C1=O	·	·	·	·	·	-8.6
CCN(CC(=O)Nc1c(F)cccc1F)C(=O)Cc1ccsc1	·	-0.9	1.0	5.2	0.1	1.4
CC(=O)Nc1ccc(N2C(C(C)=O)=NN(c3ccc(Cl)cc3)C2c2sccc2C)cc1 (centres undefined)	44.2	6.7	-9.8	65.6*	0.9	-2.3
COc1ccc(Nc2nc(Nc3ccc(OC)cc3OC)nc(N3CCN(C)CC3)n2)c(OC)c1	5.4	3.9	-2.5	-1.1	·	64.4*
O=C(Nc1ccc(Cl)c(Cl)c1)c1ccncc1	3.0	-0.5	-1.6	64.8*	49.3	-4.1
COC(=O)c1cc2occc2n1CC(=O)Nc1cc(OC)cc(OC)c1	2.9	-1.4	11.3*	1.8	-20.3	5.1

Screening data: PubChem, several laboratories
